# Results taken from PubChem BioAssay (EPA / NIEHS).
# The source holds several records for some structures; these can differ, active in one and inactive in another. Activity calls are given as the source filed them. Rule for the calls: active = hit-call score of the fitted dose curve at least 0.9, where 1 is the maximum; inactive = score below 0.9.
# Read-out: CD38, CD38 (gene 952)
# Experiment: BSK_SAg_CD38: BioMAP Diversity Plus: SAg Assay for CD38 Biomarker Activity (AID 2283087)
# Conditions: primary human HUVEC with PBMC; actives raise or lower the signal
# Procedure: BSK_SAg is a cell-based, multiplexed-readout assay that uses umbilical vein endothelium and peripheral blood mononuclear cells, a human vascular primary cell co-culture, with measurements taken at 24 hours after chemical dosing in a 96-well plate.BSK_SAg_CD38 is one of 10 assay component(s) measured or calculated from the BSK_SAg assay. It is designed to make measurements of enzyme-linked immunosorbent assay, a form of binding reporter, as detected with fluorescence intensity signals by Enzyme-linked immunosorbent assay technology.Data from the assay component BSK_SAg_CD38 was analyzed into 1 assay endpoint. This assay endpoint, BSK_SAg_CD38, was analyzed with bidirectional fitting relative to DMSO as the negative control and baseline of activity. Using a type of binding reporter, gain or loss-of-signal activity can be used to understand changes in the signaling as they relate to the gene CD38. Furthermore, this assay endpoint can be referred to as a primary readout, because this assay has produced multiple assay endpoints where this one serves a signaling function. To generalize the intended target to other relatable targets, this assay endpoint is annotated to the cytokine intended target family, where the subfamily is other cytokine.
# The levels of cell surface (or secreted, indicated by the prefix "s") biomarker endpoints were measured by ELISA. Overt cytotoxicity to cells in confluent adherent cultures (all systems other than the BT system) was assessed by measuring total protein levels using sulforhodamine B (SRB) staining in parallel cultures at the time of biomarker measurements, indicated as SRB endpoints. For proliferation assays for adherent cell types, individual cell types are cultured at sub-confluence and relative cell numbers quantified by SRB staining at time points optimized for each system (48 h: 3C and CASM3C systems; 72 h: BT and HDF3CGF systems; 96 h: SAg system). SRB was performed by staining cells with 0.1% SRB after fixation with 10% TCA and reading wells at 560 nm.Viability and proliferation of PBMC (T cells) was quantified by Alamar Blue reduction for the SAg and BT systems. For PBMC viability (referred to as PBMC Cytotoxicity within the assay endpoint names), cells were plated (75,000/well in a 96-well plate) and then chemical samples added for 1 h before addition of activators, SEB and TSST-1 (20 ng/mL final concentration each). Cells were incubated for 90 h. Then, Alamar Blue (20 uL/well) (Invitrogen, Cat DAL1100) was added for 6 h, and the plates were read with a fluorescence microplate reader at 546/580 nm (excitation/emission). For PBMC proliferation, cells were plated and activated as above but incubated for only 16 h prior to addition of Alamar Blue. Plates were read after 6 h.
Structure (SMILES),outcome,AC50
O=P1(N(CCCl)CCCl)NCCCO1 (stereo not given),inactive,–
COP(=O)(O)OC,inactive,–
CCOP(=S)(OCC)SCSc1ccc(Cl)cc1,–,20 µM (active)
Cc1cccc(N)c1,inactive,–
COC(=O)C(F)(F)C(F)(F)OC(F)(C(F)(F)F)C(F)(F)OC(F)=C(F)F (stereo not given),inactive,0.864 µM (active)
O=C(O)C(F)(F)C(F)(F)C(=O)O,inactive,–
Nc1ccc2ccccc2c1,inactive,–
CCOP(=S)(NC(C)C)Oc1ccccc1C(=O)OC(C)C (stereo not given),inactive,–
CCC(C)(C)c1ccc(O)cc1,inactive,–
ClC(Cl)c1ccccc1,inactive,–
OCC(F)(F)OC(F)(F)C(F)(F)OC(F)(F)C(F)(F)OC(F)(F)CO,inactive,24.3 µM (active)
O=P(OCC(Br)CBr)(OCC(Br)CBr)OCC(Br)CBr (stereo not given),inactive,–
CC(Cc1ccc(OCC(=O)O)cc1)NCC(O)c1csc(C(F)(F)F)n1 (stereo not given),inactive,–
Cc1ccc(O)cc1C,inactive,–
c1ccc2c(c1)Nc1ccccc1S2,inactive,–
CCCCOCCOP(=O)(OCCOCCCC)OCCOCCCC,inactive,–
CSC(C)(C)C=NO,inactive,–
OCC1CO1 (stereo not given),inactive,–
CCCCN(CCCC)SN(C)C(=O)Oc1cccc2c1OC(C)(C)C2,–,31.4 µM (active)

Structure (SMILES),outcome,AC50
O=[N+]([O-])c1ccc(Cl)c(Cl)c1,inactive,–
CCC1(c2ccccc2)C(=O)N=C(O)NC1=O (stereo not given),inactive,–
CCOP(=S)(OCC)SCn1nnc2ccccc2c1=O,inactive,–
CCCCCCCc1ccc(O)cc1,–,35.7 µM (active)
CCOC(=O)c1ccccc1C(=O)OCC,inactive,–
CCCCC(CC)COC(=O)c1c(Br)c(Br)c(Br)c(Br)c1C(=O)OCC(CC)CCCC (stereo not given),inactive,–
O=S(=O)(F)C(F)(F)C(F)(F)C(F)(F)C(F)(F)C(F)(F)C(F)(F)C(F)(F)C(F)(F)F,inactive,–
O=C(O)C(F)(F)OC(F)(F)C(F)(F)OC(F)(F)C(=O)O,inactive,–
OCC(F)(F)OC(F)(F)C(F)(F)OC(F)(F)C(F)(F)OC(F)(F)F,inactive,48.8 µM (active)
Nc1ccc(Cl)cc1,inactive,–
CCCCc1ccccc1,inactive,–
[N-]=[N+]=[N-],inactive,–
ClC1=C(Cl)C2(Cl)C3C(Cl)C(Cl)CC3C1(Cl)C2(Cl)Cl (stereo not given),–,29.7 µM (active)
CC(O)C(F)(F)C(F)(F)F (stereo not given),inactive,–
CCCCC(CC)COP(=O)(Oc1ccccc1)Oc1ccccc1 (stereo not given),–,20 µM (active)
CCCN(CCC)c1c([N+](=O)[O-])cc(C(C)C)cc1[N+](=O)[O-],–,28.6 µM (active)
CCOP(=S)(OCC)SCSCC,inactive,–
CC(Cl)(Cl)C(=O)O,inactive,–
